Data reported in PubChem BioAssay (NCATS).
Where “and” joins values, the source holds several entries; their conditions need not be identical. Equal values may be shown once. Inconclusive results are not listed. Calls of active or inactive are those of the source. Calls follow the shape of the dose curve; as a rule, active = well fitted curve in the direction sought with a large enough effect; inconclusive = small, poorly fitted or top-dose-only effect, or another doubt; inactive = no such curve, though single readings can be large; an effect the other way counts as inactive or inconclusive.

Tests used:
[1] = Quantitative High-Throughput drug screen in 47 multiple myeloma cell lines against the NCATS MIPE library collection: XG1_PLB cell viability assay (AID 1919866); also: nearly all actives have a fitted effect of over 35% in size; also: potency is read from the fitted curve at half-maximal effect
Procedure, shortened: (§1)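 Cells were exposed to library compounds for 48 hours, after which ATP was measured by CellTiter-Glo. Signal was taken as median relative luminescence units.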

[2] = Quantitative High-Throughput drug screen in 47 multiple myeloma cell lines against the NCATS MIPE library collection: UTMC2_PLB cell viability assay (AID 1919868); details: CellTiter-Glo ATP luminescence, 48 h; viability (% of DMSO control): at 45.8 µM (top of the series); also: nearly all actives have a fitted effect of over 55% in size; also: potency is read from the fitted curve at half-maximal effect
Procedure, shortened: as §1

[3] = Quantitative High-Throughput drug screen in 47 multiple myeloma cell lines against the NCATS MIPE library collection: OPM2_DSMZ cell viability assay (AID 1919872); also: nearly all actives have a fitted effect of over 30% in size; also: potency is read from the fitted curve at half-maximal effect
Procedure, shortened: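 qHTS of the MIPE 4.0 collection: 500 myeloma cells/well, 48 h drug exposure at 37C in 5% CO2, then CellTiter-Glo for 5 min at room temperature before luminescence reading.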

[4] = Quantitative High-Throughput drug screen in 47 multiple myeloma cell lines against the NCATS MIPE library collection: PCM6_Riken cell viability assay (AID 1919870); also: nearly all actives have a fitted effect of over 30% in size; also: potency is read from the fitted curve at half-maximal effect
Procedure, shortened: as §1

[5] = Quantitative High-Throughput drug screen in 47 multiple myeloma cell lines against the NCATS MIPE library collection: RPMI8226_ATCC cell viability assay (AID 1919871); also: nearly all actives have a fitted effect of over 30% in size; also: potency is read from the fitted curve at half-maximal effect
Procedure, shortened: as §1

[6] = Quantitative High-Throughput drug screen in 47 multiple myeloma cell lines against the NCATS MIPE library collection: PE2_PLB cell viability assay (AID 1919869); also: nearly all actives have a fitted effect of over 35% in size; also: potency is read from the fitted curve at half-maximal effect
Procedure, shortened: as §1

[7] = Quantitative High-Throughput drug screen in 47 multiple myeloma cell lines against the NCATS MIPE library collection: KMS11_JCRBsus cell viability assay (AID 1919873); also: nearly all actives have a fitted effect of over 50% in size; also: potency is read from the fitted curve at half-maximal effect
Procedure, shortened: as §1

[8] = Quantitative High-Throughput drug screen in 47 multiple myeloma cell lines against the NCATS MIPE library collection: KMS28BM_JCRB cell viability assay (AID 1919874); also: nearly all actives have a fitted effect of over 35% in size; also: potency is read from the fitted curve at half-maximal effect
Procedure, shortened: as §1

[9] = target: Cytochrome P450 3A4 (Homo sapiens) (UniProt P08684); assay: qHTS for inhibitors of CYP3A4 against the NCATS DSHEA and TCM libraries (AID 1919971);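 also: inhibition lowers luminescence from luciferin made by CYP3A4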
Procedure, shortened: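 Concentration-response screening with isoform-matched pro-luciferin substrates. The CYP reaction was initiated by NADPH regenerating solution and ran 30-45 min in darkness at room temperature.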

[10] = Quantitative High-Throughput drug screen in 47 multiple myeloma cell lines against the NCATS MIPE library collection: VP6_DJ cell viability assay (AID 1919867); also: nearly all actives have a fitted effect of over 40% in size; also: potency is read from the fitted curve at half-maximal effect
Procedure, shortened: as §1

Measured: Potency

Sequence of Cytochrome P450 3A4 (Homo sapiens) (P08684 whole entry, looked up, canonical isoform): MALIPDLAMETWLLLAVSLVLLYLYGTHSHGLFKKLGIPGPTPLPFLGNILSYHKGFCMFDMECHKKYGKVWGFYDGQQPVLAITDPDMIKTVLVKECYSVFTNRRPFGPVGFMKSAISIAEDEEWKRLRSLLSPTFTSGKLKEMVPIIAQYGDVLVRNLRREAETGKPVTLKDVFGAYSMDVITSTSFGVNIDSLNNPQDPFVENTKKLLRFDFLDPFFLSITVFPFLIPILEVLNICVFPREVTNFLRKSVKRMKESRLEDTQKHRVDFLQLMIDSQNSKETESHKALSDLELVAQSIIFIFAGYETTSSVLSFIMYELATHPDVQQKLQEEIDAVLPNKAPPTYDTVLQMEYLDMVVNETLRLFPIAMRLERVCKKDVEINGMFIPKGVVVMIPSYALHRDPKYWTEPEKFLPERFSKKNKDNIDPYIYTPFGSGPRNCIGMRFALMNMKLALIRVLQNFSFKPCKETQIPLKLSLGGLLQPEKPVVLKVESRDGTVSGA

O=S(=O)(N=Cc1c(O)ccc2ccccc12)c1cccs1
active: [1] 20.9 µM | [2] 18.7 µM
inactive: [3]

CC(C)(C)NCC(O)c1ccc(O)c(CO)c1 (stereo not drawn)
inactive: [1] | [2] | [4] | [5] | [3]

CC(C)C[C@H](NC(=O)[C@@H](O)[C@H](N)Cc1ccccc1)C(=O)O
active: [1] 20.9 µM | [2] 23.5 µM | [6] 26.4 µM | [5] 20.9 µM | [7] 9.35 µM | [8] 16.6 µM

CCOC(=O)N[C@@H]1CC[C@@H]2[C@@H](C1)C[C@H]1C(=O)O[C@H](C)[C@H]1[C@@H]2C=Cc1ccc(-c2cccc(F)c2)cn1
inactive: [4] | [3]
active: [1] 16.6 µM | [5] 18.7 µM

CC(C=CC1=C(C)CCCC1(C)C)=CC=CC(C)=CC(=O)O
active: [1] 1.87 µM and 16.6 µM | [6] 16.6 µM | [4] 14.8 µM and 18.7 µM
inactive: [8]

COc1nc(-c2ccc3c(c2)OCO3)n(-c2ccc(NC(=O)CSc3ccccc3)cc2)n1
inactive: [1] | [6] | [4] | [3] | [7]

COc1ccc(-c2oc3cc(OC)ccc3c2C(=O)c2ccc(C#N)cc2)cc1
inactive: [6] | [5] | [3] | [7]
active: [1] 8.33 µM | [4] 5.26 µM

COc1ccc(CCN2CCN(CCCc3ccccc3)CC2)cc1OC
active: [8] 2.09 µM
inactive: [1] | [6] | [4] | [5]

c1ccc([C@H]2CN3CCSC3=N2)cc1
inactive: [2] | [6] | [3] | [7] | [8]
active: [1] 16.6 µM

Cc1c(CCOc2ccc(C(=O)O)cc2)c2cc(Cl)ccc2n1C(c1ccccc1)c1ccccc1
inactive: [1] | [6] | [4] | [7]

NC(=O)c1ccc(I)c([N+](=O)[O-])c1
active: [1] 18.7 µM | [6] 20.9 µM
inactive: [3] | [7] | [8]

CCc1cncnc1N1CCN(Cc2nc3ccc(C(F)(F)F)cc3[nH]2)CC1
active: [1] 10.5 µM | [2] 18.7 µM | [3] 9.35 µM | [7] 11.8 µM | [8] 23.5 µM

Nc1nc2[nH]cc(CCc3ccc(C(=O)N[C@@H](CCC(=O)O)C(=O)O)cc3)c2c(=O)[nH]1
active: [5] 0.264 µM | [7] 0.59 µM
inactive: [1] | [6] | [4] | [3] | [8]

Nc1ncnc2nc(-c3ccc(N4CCOCC4)nc3)cc(-c3cccc(Br)c3)c12
active: [1] 16.6 µM | [6] 18.7 µM

CCOc1ccn(-c2ccc(F)cc2)c(=O)c1C(=O)Nc1ccc(Oc2ccnc(N)c2Cl)c(F)c1
inactive: [3]
active: [1] 3.32 µM | [2] 13.2 µM | [6] 13.2 µM

OCCC#Cc1nc(-c2ccc(F)cc2)c(-c2ccncc2)n1CCCc1ccccc1
active: [1] 18.7 µM | [6] 20.9 µM | [4] 23.5 µM

Cc1csc(NC(=O)c2sc3nc4c(c(C(F)(F)F)c3c2N)CCC4)n1
inactive: [2] | [6] | [3]
active: [1] 2.35 µM | [5] 13.2 µM | [8] 26.4 µM

O=C(Nc1nc2ccccc2n1CCN1CCOCC1)c1cccc([N+](=O)[O-])c1
active: [1] 4.18 µM | [6] 1.05 µM | [4] 1.87 µM
inactive: [3] | [7] | [8]

Cc1[nH]c(=O)c(C#N)cc1-c1ccc2nccn2c1
active: [4] 2.64 µM
not listed: [2] | [9] | [10]
inactive: all other assays above

Nc1nccc(-c2ccc3noc(-c4ccc(Cl)cc4)c3c2)n1
active: [1] 3.72 µM
inactive: [2] | [5] | [3] | [7] | [8]

CC(=O)NC(C)c1ccc(Oc2ccc(OC(C)C)cc2)cc1 (stereo not drawn)
active: [1] 16.6 µM | [6] 16.6 µM | [4] 16.6 µM | [3] 8.33 µM

COc1ccc(CC2=NN3C([C@@H](CCc4ccccc4)[C@@H](C)O)=NC(C)C3C(=O)N2)cc1OC (stereo partly drawn)
not listed: [2] | [9] | [10]
inactive: all other assays above

Fc1ccc(Cl)cc1-c1nc(Nc2ccncc2)c2nccnc2n1
inactive: [1] | [5] | [3] | [8]
active: [6] 7.43 µM | [4] 5.9 µM

CC(C)NCC(O)COc1ccc(COCCOC(C)C)cc1 (stereo not drawn)
inactive: [1] | [2] | [4] | [5] | [3]

NCCCC(N)(C(=O)O)C(F)F (stereo not drawn)
active: [7] 18.7 µM
inactive: [1] | [6] | [3] | [8]

O=C1[C@H](Cc2ccc(O)cc2)N2C(=O)CCN(C(=O)NCc3ccccc3)[C@H]2CN1Cc1cccc2ccccc12
active: [1] 9.35 µM | [6] 4.69 µM | [7] 1.66 µM

Cn1c(=O)c(F)c(Nc2ccc(I)cc2F)c2c(=O)n(C[C@@H](O)CO)cnc21
inactive: [1] | [5] | [8]
active: [6] 9.35 µM

O=c1[nH]cnc2[nH]ncc12
inactive: [1] | [4] | [5] | [7]
active: [6] 18.7 µM

NC(=O)c1cnccn1
not listed: [2] | [10]
inactive: all other assays above

Oc1ccc(C2CNCCc3c2cc(O)c(O)c3Cl)cc1 (stereo not drawn)
inactive: [1] | [6] | [5] | [3] | [7] | [8]

CCn1c(-c2nonc2N)nc2cnc(Oc3cccc(NC(=O)c4ccc(OCCN5CCOCC5)cc4)c3)cc21
active: [10] 8.33 µM | [2] 0.935 µM | [6] 10.5 µM | [7] 11.8 µM | [8] 5.26 µM

NC(N)=NC(=O)c1nc(Cl)c(N)nc1N
inactive: [3]
active: [1] 8.33 µM

O=C1CCc2cc(OCCCCc3nnnn3C3CCCCC3)ccc2N1
inactive: [10] | [4] | [3] | [7] | [8]

CS(=O)(=O)c1ccc(C(=O)Nc2ccc(Cl)c(-c3ccccn3)c2)c(Cl)c1
inactive: [5] | [3] | [7] | [8]
active: [1] 1.66 µM

Cc1cc(C=c2sc3nc4ccccc4n3c2=O)c(C)n1-c1ccccc1
inactive: [10] | [6] | [4] | [7] | [8]

N=c1nc(N2CCCCC2)cc(N)n1O
active: [1] 26.4 µM | [4] 23.5 µM
inactive: [5] | [7] | [8]

NC(=O)c1ccc(-c2nc(-c3ccc4c(c3)OCCO4)c(-c3ccccn3)[nH]2)cc1
inactive: [2] | [7] | [8]
active: [10] 23.5 µM | [4] 13.2 µM | [3] 14.8 µM

CC(=O)Oc1ccccc1C(=O)O
active: [1] 5.26 µM | [4] 5.26 µM | [7] 10.5 µM | [8] 9.35 µM
inactive: [5] | [3]

Cc1ccc(-n2nc(C(C)(C)C)cc2NC(=O)Nc2ccc(OCCN3CCOCC3)c3ccccc23)cc1
inactive: [3] | [8]
active: [10] 10.5 µM | [2] 4.18 µM | [6] 16.6 µM | [4] 23.5 µM

O=C(C1CC1)N1CC[C@@H](Cn2c(-c3ccc(-c4ccc5occc5c4)cc3)nc3cnccc32)C1
active: [1] 16.6 µM | [3] 20.9 µM
inactive: [5]

CC1(C)CNc2cc(NC(=O)c3cccnc3NCc3ccncc3)ccc21
active: [10] 1.66 µM | [4] 1.32 µM | [5] 18.7 µM | [7] 20.9 µM
inactive: [8]

O=C(Nc1ccc(F)c(C(F)(F)F)c1)Nc1nnc(-c2ccncc2)s1
active: [10] 4.18 µM | [4] 1.87 µM

NS(=O)(=O)c1cc2c(cc1Cl)NC=NS2(=O)=O
inactive: [10] | [6] | [4] | [5] | [3] | [8]

Clc1ccc(Nc2nnc(Cc3ccncc3)c3ccccc23)cc1
active: [10] 23.5 µM | [4] 14.8 µM
inactive: [3]

CCn1c(-c2nonc2N)nc2c(C#CC(C)(C)O)ncc(OC[C@H]3CCCNC3)c21
active: [10] 14.8 µM | [2] 0.059 µM | [6] 9.35 µM | [4] 14.8 µM | [7] 2.96 µM | [8] 0.372 µM

Cc1n[nH]c(C)c1Cc1sc2c(c1C(=O)N1C[C@H](O)CO1)c(=O)n(C)c(=O)n2CC(C)C
active: [6] 0.235 µM | [7] 0.0526 µM
inactive: [10] | [4] | [3] | [8]

Nc1nc2ccc(OC(F)(F)F)cc2s1
active: [10] 18.7 µM | [3] 18.7 µM
inactive: [6] | [7] | [8]
